Test results taken from PubChem BioAssay AID1159580 (chemical genetic matrix, 2015).
The whole screen tested about 5,500 compounds, of which about 2,000 (36%) were called active. Inconclusive results (about 18%) are left out. The list shows a part of the results. Values without a mark were called inactive. Cut-off read from the data, not from the text of the source: active = normalized growth mostly below about 0.91 (no sharp cut-off); inconclusive = no clear call, values can overlap the other calls; inactive = mostly above about 0.92.

Assay: chemical genetic growth profiling, strain panel (AID 1159580);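 note: tested at 20 µM; growth read once vehicle control cultures reached saturation at 30 °C; 1 = growth at the plate median or of vehicle wells; lower values mean less growth of the strain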
Settings: S. cerevisiae deletion strains, growth OD

Q: What does the source list for `CC(=O)c1ccc(-c2ccc(Cl)c(Cl)c2)o1`?
A: normalized growth (locus YAL013W, strain DEP1, active compounds read low): 0.803 (active); normalized growth (locus YBR229C, strain ROT2, active compounds read low): 0.825 (active); normalized growth (locus YCL061C, strain MRC1, active compounds read low): 0.776 (active); normalized growth (locus YDL101C, strain DUN1, active compounds read low): 0.661 (active); normalized growth (locus YDL134C, strain PPH21, active compounds read low): 0.428 (active); normalized growth (locus YEL061C, strain CIN8, active compounds read low): 0.445 (active); normalized growth (locus YGR078C, strain PAC10, active compounds read low): 0.863 (active); normalized growth (locus YGR229C, strain SMI1, active compounds read low): 0.956; normalized growth (locus YHR030C, strain SLT2, active compounds read low): 0.0914 (active); normalized growth (locus YHR087W, strain rtc3, active compounds read low): 0.816 (active); normalized growth (locus YJL187C, strain SWE1, active compounds read low): 0.807 (active); normalized growth (locus YJR043C, strain POL32, active compounds read low): 0.8 (active); normalized growth (locus YJR075W, strain HOC1, active compounds read low): 0.787 (active); normalized growth (locus YLR039C, strain RIC1, active compounds read low): 0.207 (active); normalized growth (locus YLR058C, strain SHM2 (second series), active compounds read low): 0.994; normalized growth (locus YLR085C, strain ARP6, active compounds read low): 0.112 (active); normalized growth (locus YLR262C, strain YPT6, active compounds read low): 0.264 (active); normalized growth (locus YML094W, strain GIM5, active compounds read low): 0.633 (active); normalized growth (locus YMR219W, strain ESC1, active compounds read low): 0.877 (active); normalized growth (locus YMR263W, strain SAP30, active compounds read low): 0.629 (active); normalized growth (locus YNL128W, strain TEP1, active compounds read low): 0.82 (active); normalized growth (locus YNL153C, strain GIM3, active compounds read low): 0.838 (active); normalized growth (locus YNL298W, strain CLA4 (second series), active compounds read low): 0.373 (active); normalized growth (locus YNL322C, strain KRE1, active compounds read low): 0.99; normalized growth (locus YNR030W, strain Alg12, active compounds read low): 0.483 (active); normalized growth (locus YOL006C, strain TOP1, active compounds read low): 0.15 (active); normalized growth (locus YPL055C, strain LGE1, active compounds read low): 0.747 (active); normalized growth (locus YPL241C, strain CIN2, active compounds read low): 0.365 (active); normalized growth (locus YPR135W, strain CTF4, active compounds read low): 0.213 (active)
